Results reported in PubChem BioAssay AID1159580 (chemical genetic matrix, 2015).
Values joined by “and” are separate entries in the source; they are usually repeats but may differ in a detail not shown here. Equal values may be shown once. The whole screen tested about 5,500 compounds, of which about 2,000 (36%) were called active. Another 18% or so got no clear call; they are omitted. No stated cut-off is given here; in the data, active means normalized growth mostly below about 0.91 (no sharp cut-off); inconclusive means no clear call, values can overlap the other calls; inactive means mostly above about 0.92. Some of the results follow. Some structures have more than one record in an assay (separate samples or runs), and their calls can disagree.

Experiment: chemical genetic growth profiling, strain panel (AID 1159580);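 further: tested at 20 µM; growth read once vehicle control cultures reached saturation at 30 °C; 1 = growth at the plate median or of vehicle wells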
Details: growth OD
[1] = S. cerevisiae deletion strains, locus YAL013W, strain DEP1, stronger effect = lower value
[2] = S. cerevisiae deletion strains, locus YBR021W, strain FUR4, stronger effect = lower value
[3] = S. cerevisiae deletion strains, locus YBR229C, strain ROT2, stronger effect = lower value
[4] = S. cerevisiae deletion strains, locus YCL029C, strain bik1, stronger effect = lower value
[5] = S. cerevisiae deletion strains, locus YDL035C, strain GPR1, stronger effect = lower value
[6] = S. cerevisiae deletion strains, locus YDL074C, strain BRE1, stronger effect = lower value
[7] = S. cerevisiae deletion strains, locus YDL101C, strain DUN1, stronger effect = lower value
[8] = S. cerevisiae deletion strains, locus YDL134C, strain PPH21, stronger effect = lower value
[9] = S. cerevisiae deletion strains, locus YDL185W, strain tfp1, stronger effect = lower value
[10] = S. cerevisiae deletion strains, locus YDL192W, strain arf1, stronger effect = lower value
[11] = S. cerevisiae deletion strains, locus YDR101C, strain arx1, stronger effect = lower value
[12] = S. cerevisiae deletion strains, locus YDR150W, strain NUM1, stronger effect = lower value
[13] = S. cerevisiae deletion strains, locus YDR162C, strain NBP2, stronger effect = lower value
[14] = S. cerevisiae deletion strains, locus YDR318W, strain mcm21, stronger effect = lower value
[15] = S. cerevisiae deletion strains, locus YDR388W, stronger effect = lower value
[16] = S. cerevisiae deletion strains, locus YDR502C, strain sam2, stronger effect = lower value
[17] = S. cerevisiae deletion strains, locus YEL061C, strain CIN8, stronger effect = lower value
[18] = S. cerevisiae deletion strains, locus YER110C, stronger effect = lower value
[19] = S. cerevisiae deletion strains, locus YER155C, strain BEM2, stronger effect = lower value
[20] = S. cerevisiae deletion strains, locus YER167W, strain BCK2, stronger effect = lower value
[21] = S. cerevisiae deletion strains, locus YGL078C, strain dbp3, stronger effect = lower value
[22] = S. cerevisiae deletion strains, locus YGL086W, strain mad1, stronger effect = lower value
[23] = S. cerevisiae deletion strains, locus YGL248W, strain PDE1, stronger effect = lower value
[24] = S. cerevisiae deletion strains, locus YGR078C, strain PAC10, stronger effect = lower value
[25] = S. cerevisiae deletion strains, locus YGR135W, strain pre9, stronger effect = lower value
[26] = S. cerevisiae deletion strains, locus YGR229C, strain SMI1, stronger effect = lower value
[27] = S. cerevisiae deletion strains, locus YGR252W, strain gcn5, stronger effect = lower value
[28] = S. cerevisiae deletion strains, locus YHR030C, strain SLT2, stronger effect = lower value
[29] = S. cerevisiae deletion strains, locus YHR079C, strain IRE1 (second series), stronger effect = lower value
[30] = S. cerevisiae deletion strains, locus YHR094C, strain hxt1, stronger effect = lower value
[31] = S. cerevisiae deletion strains, locus YHR129C, strain ARP1, stronger effect = lower value
[32] = S. cerevisiae deletion strains, locus YHR200W, strain rpn10, stronger effect = lower value
[33] = S. cerevisiae deletion strains, locus YIL066C, strain RNR3, stronger effect = lower value
[34] = S. cerevisiae deletion strains, locus YIL073C, strain SPO22, stronger effect = lower value
[35] = S. cerevisiae deletion strains, locus YIL125W, strain kgd1, stronger effect = lower value
[36] = S. cerevisiae deletion strains, locus YIR030C, strain dcg1, stronger effect = lower value
[37] = S. cerevisiae deletion strains, locus YJL095W, strain BCK1, stronger effect = lower value
[38] = S. cerevisiae deletion strains, locus YJL134W, strain LCB3, stronger effect = lower value
[39] = S. cerevisiae deletion strains, locus YJL168C, strain set2, stronger effect = lower value
[40] = S. cerevisiae deletion strains, locus YJL187C, strain SWE1 (second series), stronger effect = lower value
[41] = S. cerevisiae deletion strains, locus YJR043C, strain POL32, stronger effect = lower value
[42] = S. cerevisiae deletion strains, locus YJR075W, strain HOC1, stronger effect = lower value
[43] = S. cerevisiae deletion strains, locus YKL009W, strain mrt4, stronger effect = lower value
[44] = S. cerevisiae deletion strains, locus YKL068W, stronger effect = lower value
[45] = S. cerevisiae deletion strains, locus YKL085W, strain MDH1 (second series), stronger effect = lower value
[46] = S. cerevisiae deletion strains, locus YKL085W, strain MDH1, stronger effect = lower value
[47] = S. cerevisiae deletion strains, locus YKL190W, strain CNB1, stronger effect = lower value
[48] = S. cerevisiae deletion strains, locus YKR001C, strain vps1, stronger effect = lower value
[49] = S. cerevisiae deletion strains, locus YLR039C, strain RIC1, stronger effect = lower value
[50] = S. cerevisiae deletion strains, locus YLR058C, strain SHM2, stronger effect = lower value
[51] = S. cerevisiae deletion strains, locus YLR102C, strain apc9, stronger effect = lower value
[52] = S. cerevisiae deletion strains, locus YLR262C, strain YPT6, stronger effect = lower value
[53] = S. cerevisiae deletion strains, locus YLR268W, strain sec22, stronger effect = lower value
[54] = S. cerevisiae deletion strains, locus YLR330W, strain CHS5, stronger effect = lower value
[55] = S. cerevisiae deletion strains, locus YLR342W, strain FKS1 (second series), stronger effect = lower value
[56] = S. cerevisiae deletion strains, locus YLR418C, strain cdc73, stronger effect = lower value
[57] = S. cerevisiae deletion strains, locus YML032C, strain rad52, stronger effect = lower value
[58] = S. cerevisiae deletion strains, locus YML124C, strain tub3, stronger effect = lower value
[59] = S. cerevisiae deletion strains, locus YMR078C, strain ctf18, stronger effect = lower value
[60] = S. cerevisiae deletion strains, locus YMR223W, strain ubp8, stronger effect = lower value
[61] = S. cerevisiae deletion strains, locus YMR263W, strain SAP30, stronger effect = lower value
[62] = S. cerevisiae deletion strains, locus YMR307W, strain GAS1, stronger effect = lower value
[63] = S. cerevisiae deletion strains, locus YNL067W, strain RPL9B, stronger effect = lower value
[64] = S. cerevisiae deletion strains, locus YNL128W, strain TEP1, stronger effect = lower value
[65] = S. cerevisiae deletion strains, locus YNL153C, strain GIM3, stronger effect = lower value
[66] = S. cerevisiae deletion strains, locus YNL233W, strain BNI4, stronger effect = lower value
[67] = S. cerevisiae deletion strains, locus YNL250W, strain rad50, stronger effect = lower value
[68] = S. cerevisiae deletion strains, locus YNL271C, strain bni1, stronger effect = lower value
[69] = S. cerevisiae deletion strains, locus YNL298W, strain CLA4, stronger effect = lower value
[70] = S. cerevisiae deletion strains, locus YNL307C, strain MCK1, stronger effect = lower value
[71] = S. cerevisiae deletion strains, locus YNL322C, strain KRE1, stronger effect = lower value
[72] = S. cerevisiae deletion strains, locus YNR052C, strain pop2, stronger effect = lower value
[73] = S. cerevisiae deletion strains, locus YOL006C, strain TOP1, stronger effect = lower value
[74] = S. cerevisiae deletion strains, locus YOL012C, strain htz1
[75] = S. cerevisiae deletion strains, locus YOL147C, strain pex11, stronger effect = lower value
[76] = S. cerevisiae deletion strains, locus YOR061W, strain CKA2, stronger effect = lower value
[77] = S. cerevisiae deletion strains, locus YOR069W, strain VPS5, stronger effect = lower value
[78] = S. cerevisiae deletion strains, locus YOR136W, strain idh2, stronger effect = lower value
[79] = S. cerevisiae deletion strains, locus YOR144C, strain elg1, stronger effect = lower value
[80] = S. cerevisiae deletion strains, locus YOR184W, strain ser1, stronger effect = lower value
[81] = S. cerevisiae deletion strains, locus YOR316C, strain cot1, stronger effect = lower value
[82] = S. cerevisiae deletion strains, locus YPL055C, strain LGE1, stronger effect = lower value
[83] = S. cerevisiae deletion strains, locus YPL241C, strain CIN2, stronger effect = lower value
[84] = S. cerevisiae deletion strains, locus YPR119W, strain clb2, stronger effect = lower value
[85] = S. cerevisiae deletion strains, locus YPR141C, strain kar3, stronger effect = lower value
[86] = S. cerevisiae deletion strains, locus YPR163C, strain tif3, stronger effect = lower value
[87] = S. cerevisiae deletion strains, locus YPR167C, strain met16, stronger effect = lower value
[88] = S. cerevisiae deletion strains, strain wtn01, stronger effect = lower value
[89] = S. cerevisiae strains, strain wild type, stronger effect = lower value

Measured: normalized growth

CSc1ccc2c(c1)C(N1CCN(C)CC1)Cc1ccccc1S2 (stereo not drawn)
active: [2] 0.364 | S. cerevisiae deletion strains, locus YCL061C, strain MRC1 (second series), stronger effect = lower value 0.532 | [5] 0.755 | [6] 0.584 | [7] 0.537 | [8] 0.631 | [10] 0.102 | [13] 0.139 | [14] 0.807 | [15] 0.659 | [16] 0.859 | [22] 0.741 | [23] 0.712 | [24] 0.833 | [25] 0.753 | [26] 0.142 | [27] 0.254 | [28] 0.655 | [29] 0.911 | [33] 0.759 | [34] 0.437 | [37] 0.537 | [40] 0.658 | [42] 0.834 | [47] 0.657 | [48] 0.0823 | [49] 1.54 [resistant] | [50] 0.77 | [52] 1.56 [resistant] | [55] 0.2 | [56] 0.575 | [57] 0.894 | [60] 0.779 | [65] 0.747 | [66] 0.696 | [70] 0.791 | [71] 0.773 | [72] 0.705 | [73] 0.413 | [76] 0.122 | S. cerevisiae deletion strains, locus YOR083W, strain WHI5 (second series), stronger effect = lower value 0.745 | [80] 0.82 | [82] 0.596 and 0.806 | [86] 0.0814 | [88] 0.717 | [89] 0.698
inactive: [1] 0.916 | S. cerevisiae deletion strains, locus YAL040C, strain CLN3, stronger effect = lower value 1 | [3] 1.01 | [4] 0.987 | [9] 1.01 | [11] 0.929 | [12] 1 | S. cerevisiae deletion strains, locus YDR363W, strain ESC2, stronger effect = lower value 0.889 | [17] 0.975 | S. cerevisiae deletion strains, locus YER002W, strain NOP16, stronger effect = lower value 1.07 | [18] 0.976 | [19] 1.02 | [20] 0.937 | [21] 0.991 | [30] 0.993 | [31] 0.99 | [32] 0.959 | [35] 0.977 | [36] 0.958 | [38] 1.01 | [39] 0.947 | [41] 0.92 | [43] 0.962 | [44] 0.999 | [45] 0.987 | [46] 0.987 | [51] 0.987 | [53] 0.901 | [54] 0.994 | [58] 0.995 | [59] 0.993 | [61] 0.917 | [63] 0.914 | S. cerevisiae deletion strains, locus YNL175C, strain NOP13, stronger effect = lower value 1.02 | S. cerevisiae deletion strains, locus YNL197C, strain WHI3, stronger effect = lower value 1.06 | S. cerevisiae deletion strains, locus YNL224C, strain SQS1, stronger effect = lower value 1.01 | [67] 1.01 | [68] 0.977 | [69] 0.979 | [74] 0.27 | [75] 0.944 | [77] 1 | [78] 0.938 | [79] 1.01 | [81] 0.986 | [83] 0.996 | [84] 0.988 | [85] 0.998 | [87] 0.986
0.514 (active) and 0.999 (inactive): [62]
0.771 (active) and 1.09 (inactive): [64]

C#CCOS(=O)OC1CCCCC1Oc1ccc(C(C)(C)C)cc1 (stereo not drawn)
inactive: [1] 1.01 | [2] 1.03 | [3] 1.02 | [4] 1.01 | [5] 1 | [6] 1.07 | [7] 1.02 | [8] 1.02 | [9] 0.982 | [10] 1 | [11] 0.987 | [12] 1.02 | [13] 1.02 | [14] 1 | [15] 0.994 | [16] 0.993 | [17] 1.01 | [18] 0.998 | [19] 1.02 | [20] 1.01 | [21] 0.977 | [22] 1 | [23] 1.02 | [24] 1.02 | [25] 1 | [26] 1.04 | [27] 0.987 | [28] 1.02 | [29] 0.994 | [30] 0.988 | [31] 1.02 | [32] 0.99 | [33] 1.02 | [34] 1.01 | [35] 0.988 | [36] 0.984 | [37] 1.02 | [38] 1.01 | [39] 0.989 | [40] 1.02 | [41] 1.01 | [42] 1.04 | [43] 0.971 | [44] 0.994 | [45] 0.988 | [46] 0.988 | [47] 1 | [48] 0.993 | [49] 1.04 | [50] 1.02 | [51] 0.983 | [52] 1.05 | [53] 0.999 | [54] 1.02 | [55] 1.01 | S. cerevisiae deletion strains, locus YLR371W, strain rom2, stronger effect = lower value 0.983 | [56] 1.02 | S. cerevisiae deletion strains, locus YML016C, strain PPZ1, stronger effect = lower value 1.02 | [57] 0.986 | [58] 0.995 | [59] 0.996 | [60] 1 | [61] 1.03 | [62] 1.02 | [63] 1.02 | [64] 1.02 | [65] 1.02 | [66] 1.03 | [67] 0.992 | [68] 0.978 | [69] 0.998 | [70] 0.992 | [71] 1.02 | [72] 0.987 | [73] 1.07 | [74] 0.994 | [75] 0.994 | [76] 1.01 | [77] 1 | [78] 0.992 | [79] 0.996 | [80] 0.964 | [81] 0.996 | [82] 1.05 | [83] 1.03 | [84] 0.997 | [85] 0.99 | [86] 0.999 | [87] 0.994 | [88] 0.991 | [89] 1.01
